# The whole screen tested about 310,000 compounds, of which about 14,000 (4.5%) showed an effect of 50% or more. Effects have a minus sign here. The full list was thinned out, with strong results kept by preference.
# Biological target: human ether-à-go-go-related gene (hERG) potassium channel (human, UniProt Q12809)
# Test: primary screen, population patch clamp on CHO cells stably expressing hERG; higher = less effect of the substance
# 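Further: peak tail current of the secondary pulse compared with the same well before compound.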
# human ether-à-go-go-related gene (hERG) potassium channel, sequence (Q12809 whole entry, looked up): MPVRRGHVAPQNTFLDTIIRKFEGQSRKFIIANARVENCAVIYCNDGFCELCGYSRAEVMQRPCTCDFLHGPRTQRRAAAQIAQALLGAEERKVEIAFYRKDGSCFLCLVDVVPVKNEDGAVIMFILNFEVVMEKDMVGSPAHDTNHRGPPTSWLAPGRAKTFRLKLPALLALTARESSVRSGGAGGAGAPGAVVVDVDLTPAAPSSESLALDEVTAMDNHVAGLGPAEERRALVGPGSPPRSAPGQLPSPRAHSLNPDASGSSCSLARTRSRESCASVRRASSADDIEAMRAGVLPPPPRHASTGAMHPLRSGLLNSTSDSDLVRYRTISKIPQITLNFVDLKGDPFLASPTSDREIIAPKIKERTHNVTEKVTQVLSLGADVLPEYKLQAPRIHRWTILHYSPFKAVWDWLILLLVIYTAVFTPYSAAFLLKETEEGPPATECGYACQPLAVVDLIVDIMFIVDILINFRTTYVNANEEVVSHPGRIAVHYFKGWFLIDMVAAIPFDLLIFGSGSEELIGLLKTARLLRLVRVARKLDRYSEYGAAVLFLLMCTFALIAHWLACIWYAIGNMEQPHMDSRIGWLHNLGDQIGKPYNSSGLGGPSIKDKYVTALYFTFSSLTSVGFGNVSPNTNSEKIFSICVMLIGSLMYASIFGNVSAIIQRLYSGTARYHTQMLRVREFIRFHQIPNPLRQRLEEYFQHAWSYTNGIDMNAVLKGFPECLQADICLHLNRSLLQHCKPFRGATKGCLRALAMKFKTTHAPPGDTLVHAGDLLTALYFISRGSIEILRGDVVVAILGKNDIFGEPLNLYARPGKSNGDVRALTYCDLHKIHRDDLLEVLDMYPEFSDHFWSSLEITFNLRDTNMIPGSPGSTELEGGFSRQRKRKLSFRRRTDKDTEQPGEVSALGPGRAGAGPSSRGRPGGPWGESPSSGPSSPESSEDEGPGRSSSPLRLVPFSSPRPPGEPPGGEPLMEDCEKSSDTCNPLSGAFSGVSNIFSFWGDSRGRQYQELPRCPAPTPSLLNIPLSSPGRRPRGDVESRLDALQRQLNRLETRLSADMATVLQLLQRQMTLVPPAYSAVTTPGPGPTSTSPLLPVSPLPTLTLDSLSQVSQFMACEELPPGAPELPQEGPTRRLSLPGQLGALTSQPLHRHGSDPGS
row,Structure (SMILES),"hERG current change (%, negative = inhibition) at 10uM"
1,CCCCN(C(=O)NC(=O)Nc1cc(C)ccc1C)S(C)(=O)=O,17.9%
2,CC1(OC(=O)CCc2ccccc2)C(=O)C=C2C=C(c3ccc(C#N)cc3)N(CCN3CCOCC3)C=C2C1=O (stereo not drawn),-49.9%
3,c1csc(C2C3=C(Nc4ncnn42)c2ccccc2OC3)c1 (stereo not drawn),11.4%
4,O=C(/C(=N\Nc1ccc([N+](=O)[O-])cc1)Sc1nnnn1-c1ccccc1)c1ccccc1,17.9%
5,CC1CC(C)CN(CC(=O)N2CCCc3c2c(=O)oc2ccc(OCc4ccccc4)cc32)C1 (stereo not drawn),-4.71%
6,CCC(O)C1CCN(Cc2cn(Cc3ccccc3)nc2-c2cc3ccccc3o2)CC1 (stereo not drawn),-65.1%
7,O=S(=O)(NCC1CCCO1)c1ccc(S(=O)(=O)N(Cc2ccc(F)cc2)C2CCCCC2)cc1 (stereo not drawn),-2.39%
8,c1ccc(C(c2ccccc2)c2noc(CN3CCC(c4ccncc4)CC3)n2)cc1,-32.7%
9,CN1CCN(c2ccc([N+](=O)[O-])cc2/C=N/NC(=O)c2cccc([N+](=O)[O-])c2)CC1,-54%
10,COc1ccc(CNc2nc3nc(C)c(Cl)c(C)n3n2)cc1OC,-7.54%
11,COc1ccccc1CNC(=O)C1CCN(C(=O)NC2CCCCC2)CC1,10.6%
12,OCC[C@H]1C[C@H](O)[C@@H](O)[C@]2(OCc3ccccc32)O1,11.9%
13,O=C(CCC(=O)Nc1ccc(F)cc1)N/N=C/c1cccnc1,17.8%
14,C=CCSc1nnc(-c2ccccc2N=Cc2c(C)[nH]n(-c3ccccc3)c2=O)c(=O)[nH]1,-26.5%
15,CN(C)c1nc(NCc2ccccc2)nc(SCC(N)=O)n1,7.76%
16,CCN(CC)c1ccc(/C=C2\SC(N)=NC2=O)cc1,7.42%
17,Cc1cccc(N(C(=O)Cn2nnc3ccccc32)C(C(=O)NC(C)(C)C)c2ccsc2)c1C (stereo not drawn),19.7%
18,CC(=O)N1CCN(S(=O)(=O)c2cccc(C(=O)NCCc3ccc(Cl)cc3)c2)CC1,-12.1%
19,CCCn1c2ccccc2c2cnn(CC(=O)N3CCN(C4CCCCC4)CC3)c(=O)c21,-72.6%
20,O=C1CC(c2ccccc2)CC(O)=C1C=NCCN1CCN(C(=O)Nc2ccccc2)CC1 (stereo not drawn),-64.4%
21,Cn1c(=NC(=O)c2ccco2)sc2ccccc21,11.6%
22,Cc1cc(C)c(C#N)c(SCc2ccccc2C)n1,17.7%
23,Cc1nc2nc[nH]n2c(=O)c1CCC(C)C,4.34%

row,Structure (SMILES),"hERG current change (%, negative = inhibition) at 10uM"
1,Cc1cccc(NC(=O)CN2CCN(C(=O)c3cnn(Cc4ccccc4)c3)CC2)c1C,-87.2%
2,CCOC(=O)c1c(C)oc2c1cc(NS(=O)(=O)c1ccc(C(=O)O)cc1)c1ccccc12,-60.7%
3,COc1ccccc1N1CCN(S(=O)(=O)/C=C/c2ccccc2)CC1,-11.3%
4,CCCc1nc(N)c(C#N)c(-c2ccco2)c1CC,14.3%
5,N#Cc1ccc(CSc2nnc(-c3cccnc3)n2-c2ccccc2)cc1,-71.2%
6,O=[N+]([O-])c1ccc(NC(=S)N2CCN(c3ccc(F)cc3)CC2)cc1,3.73%
7,COc1ccc(CCN(C)C(=S)Nc2cccc(C)c2)cc1OC,5.19%
8,Cc1cc(C)cc(OCc2ccc(C(=O)NC3CCOC3=O)o2)c1 (stereo not drawn),15.9%
9,CCCCn1nnc(NC(=O)c2ccc([N+](=O)[O-])cc2Cl)n1,-31.1%
10,COc1cccc(-n2nc(C(=O)N3CC(C)CC(C)C3)c3ccccc3c2=O)c1 (stereo not drawn),3.43%
11,O=C(CSc1ccc(-c2ccco2)nn1)Nc1ccccc1,-47.6%
12,CCOC(=O)c1[nH]cnc1C(=O)Nc1ccccc1OC,-2.79%
13,COc1ccc(C2=NS(=O)(=O)N(C)C(C(=O)Nc3ccc4c(c3)OCO4)=C2)cc1,-4.37%
14,COc1ccc(CCNC(=O)c2cccc3ccccc23)cc1OC,7.77%
15,CCCOc1ccc(C(=O)NNC(=S)NC(=O)c2cccs2)cc1,16.7%
16,COc1cccc(NC(=O)C2CCN(Cc3cnn(-c4ccccc4)c3-n3cccc3)CC2)c1,-45.5%
17,O=S(=O)(c1ccccc1)N1CCN(Cc2ccc(Cl)cc2)CC1,-22.7%
18,CN1CCc2c(sc(N)c2C(=O)O)C1,20.8%
19,O=C(NC(=O)c1ccccc1)OCC1CCCN2CCCCC12 (stereo not drawn),-56.7%
20,CN(CC(=O)Nc1ccc(F)c(F)c1F)C(=O)C1CCC1,9.13%
21,C/C(=N\NC(=S)Nc1cc(S(=O)(=O)N2CCOCC2)ccc1Cl)c1ccc(N2CCOCC2)cc1,6.22%
22,Cc1ccc(S(=O)(=O)N2[C@@H](c3ccc(Cl)cc3)C(C(=O)O)=CC[C@H]2c2ccc(Cl)c(Cl)c2)cc1,11.1%

# Source: publication PMC4336329 (PLoS ONE, 2015)
